SMN2 splice up: increases expression of the SMN2 splice variant; HEK293 SMN2-luciferase splicing reporter, luminescence, 30-36 h; 210,000 compounds, 2.8% hits; Potency, µM (series often up to 46.1 µM), for inactives: at the top dose activity change, positive = activation, actives largely listed as activators; AID 1458; also: % of control where 0% means no effect; nearly all actives have a fitted effect of over 55% in size
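qHTS luciferase splicing reporter: luminescence rises when SMN2 exon 7 is included in transfected HEK293 cells. Compound exposure lasted 30-36 h at 37C, with 4.5 mM final sodium butyrate as control, followed by a ONE-Glo read.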
p53 reactivation: re-activators of mutant p53; AID 504706; 320,000 compounds, 0.063% hits; Potency, µM (top dose mostly 92.2 µM), without a hit: top-dose activity change, positive = activation, most hits filed as activators; H1299 p53-A138V BP100-luciferase reporter, luminescence, 24 h; also: % of control where 0% means no effect; nearly all actives have a fitted effect of over 45% in size
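H1299 (p53-null), stable ts p53-A138V + BP100-Luc; 1000 cells/well, Opti-MEM/10% FBS; cpd 4 pt, 1:5; 24 h, 37 deg C, 5% CO2; detection reagent 10 min RT; luminescence.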
Rab9 prom act: Rab9 promoter activation; Huh7 Rab9 promoter-luciferase reporter, luminescence, 24 h; Potency, µM (doses to about 9.22 µM), inactives show top-dose activation, negative = inhibition, hits mostly activators; 320,000 compounds, 2.8% hits; also: % of control where 0% means no effect; nearly all actives have a fitted effect of over 60% in size
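Cell-based reporter: Huh7 stable for Rab9 promoter-driven luciferase, plated in reduced-serum medium with 10% FBS at 1500 cells/well, compound-treated 24 h at 37 °C, luminescence read after 10 min reagent.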
ELG1 genotoxic: inducers of genotoxicity in HEK293T ELG1-luciferase cells. HEK293T ELG1-luciferase reporter, luminescence, 16 h. AID 504466. 330,000 compounds, 1.3% hits. Potency, µM (doses to about 46 µM), inactives show top-dose activity change, positive = activation, usual class: activators; also: % of control where 0% means no effect; nearly all actives have a fitted effect of over 60% in size
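After overnight (16 hr) compound treatment at 37 °C, ELG1-luciferase HEK293T cells were lysed with ONE-Glo; luminescence quantified 30 min later at room temperature.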
NPC1 promoter act: activates the NPC1 promoter; Potency, µM (highest dose often 9.22 µM), for the others: top-dose activation, actives largely listed as activators; 320,000 compounds, 2.4% hits; AID 485313; Huh7 NPC1 promoter luciferase reporter, 24 h; also: % of control where 0% means no effect; nearly all actives have a fitted effect of over 60% in size
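Luciferase expression driven by the NPC1 promoter was measured in stably transfected Huh7 cells after a 24 h compound incubation, using a luciferase reagent and a luminescence read.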
FLuc modulator: counter-screen for miR-21 project: firefly luciferase inhibitors or activators; 360,000 compounds, 6.9% hits; purified FLuc, Km substrates, luminescence inhibition; Potency, µM (titrated, usually from 57.5 µM), for inactives: at the top dose activity change, negative = inhibition, most hits filed as inhibitors; P08659;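 also: plate controls were vehicle for no effect and reference inhibitor for full effect; nearly all actives have a fitted effect of over 55% in size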
Target sequence (P08659 whole entry, looked up): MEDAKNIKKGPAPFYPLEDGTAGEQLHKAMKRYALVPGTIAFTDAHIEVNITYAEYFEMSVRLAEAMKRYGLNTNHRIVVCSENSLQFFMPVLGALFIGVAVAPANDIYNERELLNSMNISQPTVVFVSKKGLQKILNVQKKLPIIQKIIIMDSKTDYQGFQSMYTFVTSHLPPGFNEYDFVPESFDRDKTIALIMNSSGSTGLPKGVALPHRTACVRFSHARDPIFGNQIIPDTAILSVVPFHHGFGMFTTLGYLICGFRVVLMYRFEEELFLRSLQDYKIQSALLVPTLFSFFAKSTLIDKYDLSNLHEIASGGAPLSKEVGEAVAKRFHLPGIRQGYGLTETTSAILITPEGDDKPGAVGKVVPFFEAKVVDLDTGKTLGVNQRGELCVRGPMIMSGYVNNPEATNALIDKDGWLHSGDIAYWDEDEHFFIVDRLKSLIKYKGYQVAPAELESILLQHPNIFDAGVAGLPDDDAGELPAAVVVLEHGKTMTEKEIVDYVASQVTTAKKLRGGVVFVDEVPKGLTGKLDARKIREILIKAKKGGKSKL
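Biochemical qHTS of compounds, final roughly 60 µM downward over six points, against 10 nM purified firefly luciferase using Km concentrations of substrates (10 uM D-luciferin, 10 uM ATP) in Tris acetate pH 7.5 buffer; luminescence output.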
Starred values were filed as active, the others as inactive; u = inconclusive; x = not tested or not shown. Only some compounds are listed: those with a hit (about 7.4% of all), similar ones and a draw of the others. Calls follow the shape of the dose curve; as a rule, active = well fitted curve in the direction sought with a large enough effect; inconclusive = small, poorly fitted or top-dose-only effect, or another doubt; inactive = no such curve, though single readings can be large; an effect the other way counts as inactive or inconclusive. Potency is read from the fitted curve at half-maximal effect.

SMILES | SMN2 splice up | p53 reactivation | Rab9 prom act | ELG1 genotoxic | NPC1 promoter act | FLuc modulator
O=C(CCNC(=O)c1ccccc1Cl)Nc1nc(-c2ccccc2Cl)cs1 | 2.6% | u | 1.3% | 13.6% | 8.0% | 16.9µM*
Cc1ccc(-c2noc(-c3ccccc3C(=O)N3CCCC3)n2)cc1 | -7.8% | u | 5.5% | u | 10.5% | 23.9µM*
Cc1nn(Cc2cccc(F)c2)c(C)c1NC(=O)c1ccc(COc2ccccc2Cl)cc1 | -66.8% | 1.5% | 2.8% | -23.6% | -3.2% | 3.5%
COc1cccc(NC(=O)Cc2ccc3ccccc3c2)c1 | x | 7.7% | 15.6% | -1.4% | 0.5% | u
O=C(Nc1ccc2c(c1)CCCN2C(=O)c1ccco1)c1cc([N+](=O)[O-])ccc1Cl | x | -6.1% | -1.1% | -39.9% | 0.2% | 3.5%
CCN(CC)Cc1c(O)ccc2c1O/C(=C\C=C\c1ccccc1)C2=O | x | 5.2% | -3.9% | -0.8% | -3.9% | 12µM*
Oc1c(N=Nc2ccccn2)ccc2ccccc12 | -66.9% | 2.5% | -8.6% | u | -5.1% | 1.35µM*
Cc1oc(/N=C/c2ccccc2)c(C#N)c1C | x | x | 3.5% | 0.6% | 2.1% | 12µM*
CCOc1ccc(NC(=O)c2ccc(NC(=O)Cc3n[nH]c(=O)c4ccccc34)cc2)cc1 | x | -1.2% | -0.7% | 9.2µM* | 2.5% | -17.2%
O=C(O)/C=C/c1cn(-c2ccccc2)nc1-c1cccc([N+](=O)[O-])c1 | x | -0.7% | -10.0% | 3.3% | -1.5% | u
NC(=O)c1sc2nc3c(cc2c1N)CCC3 | u | -1.2% | u | -8.2% | u | u
CC(C)(C)c1ccc(NC(=O)c2ccsc2)cc1 | x | 12.1% | 0.398µM* | u | 0.447µM* | 1.07µM*
CO/N=C/c1ccc(N2CCCC2)c([N+](=O)[O-])c1 | -27.5% | 7.8% | 19.5% | -0.6% | 9.4% | 16.9µM*
Cc1ccc(NC(=O)c2ncc(Cl)c(Cl)c2Cl)cc1C | u | 12.8% | 2.82µM* | u | -3.4% | -15.0%
COc1cc(OC)cc(C(=O)N=c2sc3ccccc3n2C)c1 | 10µM* | 9.2% | 2.51µM* | u | u | u
COc1ccc(C(=O)NC(=O)Nc2cc(C)ccn2)cc1 | x | u | 0.794µM* | u | 0.794µM* | 0.19µM*
CCC(=O)Nc1ccc2oc(-c3ccccc3Br)nc2c1 | 10µM* | 8.7% | 2µM* | u | 1.78µM* | 3.01µM*
NC(=S)N/N=C/c1ccc(C23CC4CC(CC(C4)C2)C3)cc1 | x | -2.2% | -6.9% | u | -0.8% | 21.3µM*
CCn1c(=O)c2sccc2n(Cc2cc(C(=O)OC)ccc2OC)c1=O | x | x | 0.3% | 8.4% | 0.8% | -1.0%
Nc1c2c(nc3sc4c(c13)CCCC4)-c1ccccc1CC2 | x | u | 0.141µM* | 0.731µM* | 0.501µM* | 0.135µM*
COc1ccc(NC(=O)CN(C)C(=O)c2ccc(S(=O)(=O)Nc3ccccc3C)cc2)cc1 | x | 1.3% | -6.0% | 4.9% | 1.1% | 1.8%
COc1ccc(NC2CCCN(C(=O)c3c(C)noc3C)C2)cc1 (stereo not given) | x | -2.2% | 7.9% | 6.8% | 6.6% | 4.0%
O=C(c1ccccc1)N1CCSC1=S | -4.9% | -1.3% | -1.3% | -2.2% | -3.3% | 2.0%
O=C(CCNC(=O)c1ccco1)Nc1nc2ccccc2s1 | x | 24.5% | u | 8.7% | 25.6% | u
COc1ccc(C(=O)N=c2sc3cc(Cl)ccc3n2C)cc1 | 1.1% | x | x | x | x | -12.8%
SMILES | SMN2 splice up | p53 reactivation | Rab9 prom act | ELG1 genotoxic | NPC1 promoter act | FLuc modulator
Cc1cccc(C(=O)Nc2ccccc2-c2nc(-c3ccccc3)no2)c1 | x | x | x | x | x | -5.4%
Cc1ccc(NC(=O)CN(C)C(=O)c2cc3ccccc3o2)cc1 | 7.5% | 0.3% | -1.0% | 1.2% | -6.3% | -2.2%
Cc1ccc(C(=O)CSc2nnc(COc3cccc(C)c3)o2)cc1 | u | 2.0% | 3.1% | 0.2% | -3.9% | -12.6%
CCOC(=O)c1cc(C(=O)NC(C)c2ccccc2)c(C)[nH]c1=O (stereo not given) | x | 2.3% | -0.3% | -3.2% | -0.8% | -3.7%
CC(=O)c1cccc(NC(=O)c2cccc(S(=O)(=O)N(C)C)c2)c1 | 14.8% | -3.8% | -8.4% | 3.4% | 3.0% | -26.3%
CCn1nc(C)c2c(-c3ccccc3)cc(=O)n(C(C)C(=O)NCc3cccc(OC)c3)c21 (stereo not given) | x | x | x | x | x | -0.7%
Nc1c2c(=O)oc(-c3ccccc3)cc2nn1-c1ccccc1 | 12.6µM* | 28.5% | 0.708µM* | u | u | 4.78µM*
COc1ccc(-c2noc(CSc3nnc(Cc4ccccc4)n3-c3ccccc3)n2)cc1OC | 4.2% | x | x | x | x | -13.4%
C=CCc1cccc(C=Nc2cccn3cc(-c4ccccc4)nc23)c1O | 25.1µM* | 13.1% | u | u | u | -16.8%
COc1cc(C2Nc3ccccc3-c3nnc(SCc4ccc(C)cc4)nc3O2)cc(OC)c1O (stereo not given) | -5.1% | x | x | x | x | u
NC(=O)CSc1ncnc2c1oc1ccccc12 | -29.3% | -2.5% | -2.3% | 15.3% | 3.5% | -0.8%
COc1cc(C(=O)Nc2ccc(S(=O)(=O)Nc3onc(C)c3C)cc2)cc(OC)c1OC | 6.0% | -12.1% | 5.4% | -0.3% | 6.3% | -2.0%
Cc1ccc(-n2ncc3c(NCCO)ncnc32)cc1Cl | x | x | x | x | x | 6.01µM*
CC(=O)c1cccc(NC(=O)c2cc(-c3ccco3)nc3ccccc23)c1 | x | -2.3% | -3.9% | -16.8% | 2.1% | -17.1%
CS(=O)(=O)c1ccc2nc(NC(=O)c3cccc([N+](=O)[O-])c3)sc2c1 | x | 7.6% | 1.26µM* | u | 1.58µM* | 1.69µM*
COc1ccc(-n2nc([N+](=O)[O-])c(=NCCc3ccc(C)cc3)n2O)cc1 | x | u | u | -1.0% | u | -6.1%
COc1cccc(CNC(=O)C(C)n2c(=O)cc(-c3ccccc3)c3c(C)nn(C)c32)c1 (stereo not given) | x | x | x | x | x | -13.5%
O=C(CCN1C(=O)c2ccccc2C1=O)Nc1ccc(-c2cn3ccsc3n2)cc1 | u | u | 2.24µM* | u | u | 2.69µM*
Cc1cc(C(=O)COC(=O)CN(C)S(=O)(=O)c2ccc(Cl)cc2)c(C)n1CC1CCCO1 (stereo not given) | -7.3% | -13.9% | 1.0% | 1.2% | 8.7% | 19µM*
